We go through 13 molecules from PubChem BioAssay (NCI).

Molecules are shown by their SMILES. Compounds without any hit were thinned out: in the full panel of roughly 83,000, 20% have a hit.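 Activity criterion: percent growth below 10, measured after cells in 96-well plates were exposed to a single compound concentration for 48 hours.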 Unmarked numbers belong to inactive results. Calls of active or inactive are those of the source.

Some test systems named below: NCI-H23 lung; NCI-H226 lung; NCI-H322M lung; HOP-62 NSCLC; NCI-H460 lung; HOP-92 NSCLC; NCI-H522 lung; A549/ATCC NSCLC; 786-0 renal; COLO 205 colon.
Common to all, as to assay: NCI-60 one-dose screen, 48 h (100 = growth as untreated, 0 = no growth, -100 = all killed)
What all share (conditions): 10 µM unless noted

As to `O=C1C(Nc2ccccn2)=C(I)C(=O)c2ncccc21`, the growth is -35.1% (active) with NCI-H23 lung; 33% in the experiment on NCI-H226 lung; -31.2% (active) in the experiment with NCI-H322M lung; -72.5% (active) in the experiment on HOP-62 NSCLC; -61.4% (active) with NCI-H460 lung; -2.25% (active) in the experiment with HOP-92 NSCLC. For the same molecule, the growth was -63.1% (active) in the experiment with NCI-H522 lung, -48.8% (active) in the experiment on A549/ATCC NSCLC, -22.9% (active) in the experiment on 786-0 renal and 49.2% in the experiment on COLO 205 colon.
As for `O=C(O)[C@@H](Cc1ccc2ccccc2c1)NC(=O)n1c2ccccc2c2ccccc21`, the growth was 34.8% in the experiment with NCI-H23 lung; 85.9% in the experiment on NCI-H226 lung; 49% in the experiment with NCI-H322M lung; 31.3% in the experiment with HOP-62 NSCLC; 9.11% (active) in the experiment on NCI-H460 lung; 39.5% in the experiment with HOP-92 NSCLC. Besides, the growth with NCI-H522 lung was -7.97% (active); in the experiment on A549/ATCC NSCLC, 44.3%; with 786-0 renal, 27.7%; in the experiment on COLO 205 colon, -35.2% (active).
For the molecule `Cc1ccc2c(-n3nc(C#N)c(C#N)c3N)cc(=O)[nH]c2c1`, the growth in the experiment on NCI-H23 lung was 88.9%; in the experiment with NCI-H226 lung, 78.7%; in the experiment with NCI-H322M lung, 66.8%; in the experiment with HOP-62 NSCLC, 68.1%; in the experiment on NCI-H460 lung, 81.1%; with HOP-92 NSCLC, 84.3%. Moreover, the growth was 77% in the experiment with NCI-H522 lung, 91% in the experiment with A549/ATCC NSCLC, 85.3% in the experiment with 786-0 renal and 97.8% in the experiment with COLO 205 colon.
On to `COC(=O)c1cc(Br)ccc1O`, for which the growth in the experiment on NCI-H23 lung is 110%; in the experiment with NCI-H226 lung, 101%; in the experiment with NCI-H322M lung it was 105%; in the experiment with HOP-62 NSCLC, 103%; in the experiment with NCI-H460 lung it was 109%; in the experiment with HOP-92 NSCLC, 86.6%. Further, the growth in the experiment with NCI-H522 lung is 94.8%; in the experiment on A549/ATCC NSCLC, 99.9%; in the experiment on 786-0 renal it was 96.7%; in the experiment on COLO 205 colon, 112%.
As for `COc1ccc(/C=C/C(c2cc(OC)c(OC)c(OC)c2)n2cncn2)cc1` (stereo not given), the growth in the experiment on NCI-H23 lung is 67%; in the experiment on NCI-H226 lung it was 76%; with NCI-H322M lung, 61.2%; with HOP-62 NSCLC, 41.8%; in the experiment with NCI-H460 lung it was 22.1%; in the experiment on HOP-92 NSCLC, 40.3%. In addition, the growth in the experiment on NCI-H522 lung is 28.4%; with A549/ATCC NSCLC it was 35.5%; with 786-0 renal, 39.6%; with COLO 205 colon, 30.7%.
Turning to `C=C(C)[C@@H]1CC[C@]2(C)[C@H](CC=C3[C@@H]4CC(C)(C)CC[C@]4(CO)CC[C@]32C)[C@@]1(C)CCCN`, the growth is 68.7% with NCI-H23 lung; 95.9% with NCI-H226 lung; 54.6% with NCI-H322M lung; 63.9% in the experiment with HOP-62 NSCLC; -93.2% (active) in the experiment on NCI-H460 lung; 42.5% with HOP-92 NSCLC. The growth in the experiment on NCI-H522 lung was -40.1% (active); with A549/ATCC NSCLC, -71% (active); in the experiment with 786-0 renal, 32.6%; in the experiment on COLO 205 colon, -56.8% (active).
For `COc1cc(C(=O)n2nc(N3CCOCC3)c3cc(-n4cccc4)ccc32)cc(OC)c1OC`, the growth in the experiment with NCI-H23 lung is 76.5%; with NCI-H226 lung it was 69.3%; with NCI-H322M lung it was 88.3%; with HOP-62 NSCLC, 92.4%; with NCI-H460 lung it was 75.7%; with HOP-92 NSCLC it was 14.4%. The growth was 74.4% in the experiment with NCI-H522 lung, 72.6% in the experiment with A549/ATCC NSCLC, 17.4% in the experiment with 786-0 renal and 56.6% in the experiment on COLO 205 colon.
Regarding `Clc1ccccc1-c1cnn2cc(-c3ccccc3)cnc12`, the growth in the experiment with NCI-H23 lung was 90.3%; in the experiment on NCI-H226 lung, 83.2%; with NCI-H322M lung, 87%; with HOP-62 NSCLC, 86%; with NCI-H460 lung, 75.3%; in the experiment on HOP-92 NSCLC, 82.9%. Further, the growth with NCI-H522 lung is 77.3%; in the experiment with A549/ATCC NSCLC, 70.5%; in the experiment on 786-0 renal, 76.7%; in the experiment on COLO 205 colon, 91.8%.
For the molecule `O=S(=O)(NCCNc1nccc(-c2c(-c3cccc(O)c3)nc3occn23)n1)c1ccc(Br)cc1`, the growth is 53.2% with NCI-H23 lung; 37.1% with NCI-H226 lung; 42.3% in the experiment on NCI-H322M lung; 45.2% with HOP-62 NSCLC; 31.2% in the experiment on NCI-H460 lung; 33.2% in the experiment on HOP-92 NSCLC. Further, the growth in the experiment with NCI-H522 lung was 24.5%; in the experiment with A549/ATCC NSCLC, 20.9%; in the experiment with 786-0 renal it was 45.8%; in the experiment with COLO 205 colon it was 18.4%.
As to `N#Cc1nc(-c2ccccc2)oc1S(=O)(=O)N1CCN(c2ccc(F)cc2)CC1`, the growth in the experiment on NCI-H23 lung was 80.8%; with NCI-H226 lung, 85.7%; in the experiment with NCI-H322M lung, 91.6%; with HOP-62 NSCLC, 112%; in the experiment on NCI-H460 lung, 102%; in the experiment with HOP-92 NSCLC it was 76%. Also, the growth with NCI-H522 lung was 2.64% (active); in the experiment on A549/ATCC NSCLC it was 101%; in the experiment with 786-0 renal, 64.9%; with COLO 205 colon, 33.6%.
As to `Nc1nc(N)c2c(n1)NC(c1cccc(Nc3ccnc4cc(C(F)(F)F)ccc34)c1)CC(c1ccccc1)=N2` (stereo not given), the growth with NCI-H23 lung is 67.1%; in the experiment on NCI-H226 lung, 87.8%; with NCI-H322M lung, 91.8%; with HOP-62 NSCLC, 54.9%; in the experiment on NCI-H460 lung it was 22.6%; in the experiment on HOP-92 NSCLC, 45%. Moreover, the growth in the experiment with NCI-H522 lung was 28.8%; in the experiment on A549/ATCC NSCLC, 41.4%; in the experiment with 786-0 renal, 67.5%; in the experiment on COLO 205 colon, 30.2%.
For `CN(CCCNC(=O)CCOCCOCCOCCNC(=O)Cc1ccc2ccc3cccc4ccc1c2c34)CCCNc1cc(-c2ccc3ccccc3c2)nc2ccccc12`, the growth in the experiment on NCI-H23 lung was -82.9% (active); with NCI-H226 lung it was -47.1% (active); with NCI-H322M lung, -88.4% (active); in the experiment with HOP-62 NSCLC, -90.4% (active); with NCI-H460 lung it was -82.6% (active); with HOP-92 NSCLC, -88.2% (active). Further, the growth in the experiment with NCI-H522 lung was -59% (active); with A549/ATCC NSCLC, -33.9% (active); in the experiment with 786-0 renal, -85.6% (active); in the experiment on COLO 205 colon, -87.7% (active).
For `C=C1C(=O)O[C@H]2[C@H]1CC/C(COC(=O)/C=C\C(=O)NCc1ccc(Cn3c(=O)sn(CCCl)c3=O)cc1)=C\CC[C@@]1(C)O[C@@H]21`, the growth is 86.9% in the experiment on NCI-H23 lung; 102% with NCI-H226 lung; 104% in the experiment on NCI-H322M lung; 116% in the experiment on HOP-62 NSCLC; 101% with NCI-H460 lung; 115% in the experiment with HOP-92 NSCLC. For the same molecule, the growth in the experiment with NCI-H522 lung is -64.4% (active); in the experiment with A549/ATCC NSCLC, 111%; with 786-0 renal, 83.4%; in the experiment with COLO 205 colon it was 34.8%.
